Assay results from PubChem BioAssay (Tox21).
Inconclusive results are not listed. Active and inactive are the calls of the source. Unless noted, calls come from the whole dose curve; as a rule, active = well fitted curve in the direction sought with a large enough effect in the repeat runs; inconclusive = weak or mixed curves; inactive = no such curve, though single readings can be large; an effect the other way counts as inactive or inconclusive.

How the values were obtained:
[1] = target: Estrogen receptor beta (Homo sapiens) (UniProt Q92731); assay: qHTS assay to identify small molecule agonists of the estrogen receptor beta (ER-beta) signaling pathway (AID 1259377; active = well fitted activation curve with a large enough effect in the signal ratio in the repeat runs, not every such curve was filed as active; the % refers to the signal ratio; note: potency is the fitted concentration of half-maximal effect)
Method in brief: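 Ratiometric beta-lactamase FRET read-out came after 2 h substrate loading at room temperature. It followed 16 h compound treatment at 37C of GripTite HEK293T cells carrying a UAS-bla reporter, plated in 2% charcoal-stripped FBS medium.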

[2] = qHTS assay to identify small molecule agonists of the androgen receptor (AR) signaling pathway in the presence of an antagonist - cell viability counter screen (AID 1259379); note: nearly all actives have a fitted effect of over 25% in size; note: potency is the fitted concentration of half-maximal effect
Method in brief: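 Fluorescence from CellTiter-Fluor, added after 15 hr and read 1 hr later, gave cell viability. Cells were MDA-kb2 exposed to compounds (15 concentrations) in the presence of 3.0uM nilutamide at 37C, 0% CO2.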

[3] = qHTS assay to identify small molecule antagonists of the estrogen receptor beta (ER-beta) signaling pathway - cell viability counter screen (AID 1259382); note: nearly all actives have a fitted effect of over 55% in size; note: potency is the fitted concentration of half-maximal effect
Method in brief: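 Following a 6 hr plating period, HEK293T cells carrying a UAS-driven beta-lactamase reporter under ER-beta control received compounds and 1nM E2 (final). After 16 hr at 37C and 2 hr substrate loading, CellTiter-Glo luminescence indicated viability.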

[4] = target: Estrogen receptor (Homo sapiens) (UniProt P03372); assay: qHTS assay to identify small molecule agonists of the estrogen receptor alpha (ER-alpha) signaling pathway in the presence of an antagonist (AID 1259383; calls by dose curve; note: nearly all actives have a fitted effect of over 15% in size; note: potency is the fitted concentration of half-maximal effect; for activation: top concentration of the series differs between compounds)
Method in brief: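 Cells are hormone-deprived for 5 days (charcoal-stripped FBS, no phenol red), plated for 24hr, spiked with 10.0nM ICI-182,780, then dosed at 15 concentrations. After 22hr at 37C, ONE-Glo luminescence reports ERE-luciferase activity.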

[5] = qHTS assay to identify small molecule agonists or antagonists of the thyroid stimulating hormone receptor (TSHR) signaling pathway - wild type cell line counter screen (AID 1259384; calls by dose curve)
Method in brief: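 Counter screen in untransfected Hek293: compounds (15-point titration, triplicate) plus phosphodiesterase inhibitor Ro20-1724 added after 18 h plating; 30 min RT. Intracellular cAMP via competitive d2/cryptate immunoassay, 1 h incubation.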

[6] = qHTS assay to identify small molecule agonists of the estrogen receptor alpha (ER-alpha) signaling pathway in the presence of an antagonist - cell viability counter screen (AID 1259386);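 note: cells exposed to compounds for 22 h at 37 °C before the viability read; nearly all actives have a fitted effect of over 30% in size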; note: potency is the fitted concentration of half-maximal effect
Method in brief: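 Cells are starved of estrogens for 5 days in charcoal-stripped serum, seeded for 24hr and co-treated with ICI-182,780 (10.0nM final) and test compounds. After 22hr at 37C, viability is read as CellTiter-Fluor fluorescence.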

[7] = qHTS assay to identify small molecule antagonists of the TGF-beta/Smad signaling pathway - cell viability counter screen (AID 1346824); note: nearly all actives have a fitted effect of over 50% in size
Method in brief: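 Cytotoxicity counter-screen run in the same wells as the beta-lactamase Smad reporter read: CellTiter-Glo luminescence after 30 min at room temperature. HEK 293T SBE-bla cells had 5 hr compound exposure at 37 C with TGF-beta1 (0.25 ng/mL stock).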

[8] = qHTS assay to identify small molecule agonists of the TGF-beta/Smad signaling pathway - cell viability counter screen (AID 1346829); note: top concentration of the series differs between compounds; nearly all actives have a fitted effect of over 45% in size
Method in brief: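 Here the cytotoxicity of library compounds is measured in SBE-bla HEK 293T cells treated for 5 hr, using CellTiter-Glo added to wells already read for the beta-lactamase reporter.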

[9] = qHTS assay to identify small molecule agonists of the TGF-beta/Smad signaling pathway (AID 1346859; active = well fitted activation curve with a large enough effect in the signal ratio in the repeat runs, not every such curve was filed as active; the % refers to the signal ratio; note: series mostly up to about 77 µM)
Method in brief: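 Fluorescence (ex 405 nm; em 460 and 530 nm) was read 2 h after LiveBLAzer FRET substrate at RT. The preceding compound treatment of overnight-plated SBE-bla HEK293T cells lasted 5 h at 37 C.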

[10] = Human pregnane X receptor (PXR) small molecule agonists, qHTS cell viability counter screen (AID 1346977); note: nearly all actives have a fitted effect of over 50% in size; note: potency is the fitted concentration of half-maximal effect
Method in brief: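 Same-well viability read: CellTiter-Fluor added after 23 hr compound exposure, fluorescence measured 1 hr later. Cells were PXR-Luc HepG2 seeded at 2,000/well in 5% charcoal-stripped FBS medium, rested 5 hr before dosing at 37 C.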

[11] = qHTS assay to identify small molecule agonists of the estrogen receptor beta (ER-beta) signaling pathway - cell viability counter screen (AID 1259380); note: nearly all actives have a fitted effect of over 30% in size; note: potency is the fitted concentration of half-maximal effect
Method in brief: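 Same-well viability counter screen. Cells: ER-beta-UAS-bla HEK293T, plated 6 hr before compound, in 2% charcoal-stripped FBS. Compound exposure 16 hr, 37C; viability by CellTiter-Glo luminescence after 30 min at room temperature.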

[12] = target: Androgen receptor (Homo sapiens) (UniProt P10275); assay: qHTS assay to identify small molecule agonists of the androgen receptor (AR) signaling pathway in the presence of an antagonist (AID 1259381; calls by dose curve; note: nearly all actives have a fitted effect of over 15% in size)
Method in brief: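 Cells are MDA-kb2 (human breast carcinoma, MMTV-luc, AR/GR responsive). Nilutamide is present at 3.0uM final throughout; compounds are added at 15 concentrations and incubated 16hr at 37C before ONE-Glo luminescence detection.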

[13] = target: Progesterone receptor (Homo sapiens) (UniProt P06401); assay: qHTS assay to identify small molecule agonists of the progesterone receptor (PR) signaling pathway (AID 1346784; calls by dose curve; note: nearly all actives have a fitted effect of over 30% in size)
Method in brief: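 Agonist qHTS: compounds pinned onto 3,000 PR-UAS-bla HEK 293T cells per well in charcoal-stripped serum medium, 16hr at 37C, then beta-lactamase activity measured by LiveBLAzer FRET fluorescence after 2 hours at room temperature.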

[14] = target: Thyrotropin-releasing hormone receptor (Homo sapiens) (UniProt P34981); assay: qHTS assay to identify small molecule antagonists of the thyrotropin-releasing hormone receptor (TRHR) signaling pathway (AID 1346877; active = well fitted inhibition curve with a large enough effect in the repeat runs, not every such curve was filed as active; note: series mostly up to about 51 µM)
Method in brief: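 Cells (TRHR-HEK293) are plated and kept 18 h at 37 °C/5% CO2. A calcium-sensitive dye is added for 2 h, compound follows for 5 min at room temperature, and TRH is then given at 1 nM final.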

[15] = target: Thyrotropin-releasing hormone receptor (Homo sapiens) (UniProt P34981); assay: qHTS assay to identify small molecule agonists of the thyrotropin-releasing hormone receptor (TRHR) signaling pathway (AID 1346891; calls by dose curve; note: series mostly up to about 58 µM)
Method in brief: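 Agonist-mode intracellular calcium readout: kinetic fluorescence over 3 min at 1 s intervals after compound addition to TRHR-HEK293 cells (18 h seeded, 2 h dye-loaded at 37 C). Fifteen concentrations, triplicates.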

[16] = target: Progesterone receptor (Homo sapiens) (UniProt P06401); assay: qHTS assay to identify small molecule antagonists of the progesterone receptor (PR) signaling pathway (AID 1346795; active = well fitted inhibition curve with a large enough effect in the signal ratio in the repeat runs, not every such curve was filed as active; the % refers to the signal ratio; note: potency is the fitted concentration of half-maximal effect)
Method in brief: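 Antagonist mode with agonist R5020 at 1 nM final and 16 hr incubation at 37C. Reporter was beta-lactamase driven by UAS in HEK293T (PR-UAS-bla), 2% charcoal-stripped serum; signal from LiveBLAzer FRET substrate, 2 hr at room temperature.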

[17] = qHTS assay to identify small molecule agonists of the progesterone receptor (PR) signaling pathway - cell viability counter screen (AID 1346799; calls by dose curve; note: nearly all actives have a fitted effect of over 45% in size)
Method in brief: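 Cytotoxicity measured by CellTiter-Glo luminescence (30 min, RT) in the same wells as the PR beta-lactamase agonist read. Those HEK293T cells had 16 h compound treatment at 37 C in 2% charcoal-stripped FBS medium.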

[18] = target: Thyrotropin receptor (Homo sapiens) (UniProt P16473); assay: qHTS assay to identify small molecule antagonists of the thyroid stimulating hormone receptor (TSHR) signaling pathway (AID 1259385; calls by dose curve; note: nearly all actives have a fitted effect of over 20% in size)
Method in brief: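 Antagonist mode: compound-treated TSHR-expressing HEK293 cells were stimulated with 1.5 ng/mL TSH (final) in presence of Ro20-1724 for 30 min at RT. HTRF cAMP detection after 1 h; each compound tested at 15 concentrations, triplicate.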

[19] = qHTS assay to identify small molecule antagonists of the progesterone receptor (PR) signaling pathway - cell viability counter screen (AID 1346798); note: nearly all actives have a fitted effect of over 50% in size; note: potency is the fitted concentration of half-maximal effect
Method in brief: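 Cytotoxicity read as CellTiter-Glo luminescence (30 min, room temperature) in the same wells as the beta-lactamase readout. HEK293T PR-UAS-bla cells in charcoal-stripped 2% FBS received compound and R5020, then 16 h at 37C, 5% CO2.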

[20] = target: Estrogen receptor beta (Homo sapiens) (UniProt Q92731); assay: qHTS assay to identify small molecule antagonists of the estrogen receptor beta (ER-beta) signaling pathway (AID 1259378; active = well fitted inhibition curve with a large enough effect in the signal ratio in the repeat runs, not every such curve was filed as active; the % refers to the signal ratio; note: potency is the fitted concentration of half-maximal effect)
Method in brief: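 Antagonist mode: compounds added to beta-lactamase reporter HEK293T ER-beta-UAS cells stimulated with E2 (1nM final), 16 hr at 37C. LiveBLAzer B/G FRET substrate, 2 hours room temperature, fluorescence read-out.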

Measured: Potency

Sequence of Androgen receptor (Homo sapiens) (P10275 whole entry, looked up): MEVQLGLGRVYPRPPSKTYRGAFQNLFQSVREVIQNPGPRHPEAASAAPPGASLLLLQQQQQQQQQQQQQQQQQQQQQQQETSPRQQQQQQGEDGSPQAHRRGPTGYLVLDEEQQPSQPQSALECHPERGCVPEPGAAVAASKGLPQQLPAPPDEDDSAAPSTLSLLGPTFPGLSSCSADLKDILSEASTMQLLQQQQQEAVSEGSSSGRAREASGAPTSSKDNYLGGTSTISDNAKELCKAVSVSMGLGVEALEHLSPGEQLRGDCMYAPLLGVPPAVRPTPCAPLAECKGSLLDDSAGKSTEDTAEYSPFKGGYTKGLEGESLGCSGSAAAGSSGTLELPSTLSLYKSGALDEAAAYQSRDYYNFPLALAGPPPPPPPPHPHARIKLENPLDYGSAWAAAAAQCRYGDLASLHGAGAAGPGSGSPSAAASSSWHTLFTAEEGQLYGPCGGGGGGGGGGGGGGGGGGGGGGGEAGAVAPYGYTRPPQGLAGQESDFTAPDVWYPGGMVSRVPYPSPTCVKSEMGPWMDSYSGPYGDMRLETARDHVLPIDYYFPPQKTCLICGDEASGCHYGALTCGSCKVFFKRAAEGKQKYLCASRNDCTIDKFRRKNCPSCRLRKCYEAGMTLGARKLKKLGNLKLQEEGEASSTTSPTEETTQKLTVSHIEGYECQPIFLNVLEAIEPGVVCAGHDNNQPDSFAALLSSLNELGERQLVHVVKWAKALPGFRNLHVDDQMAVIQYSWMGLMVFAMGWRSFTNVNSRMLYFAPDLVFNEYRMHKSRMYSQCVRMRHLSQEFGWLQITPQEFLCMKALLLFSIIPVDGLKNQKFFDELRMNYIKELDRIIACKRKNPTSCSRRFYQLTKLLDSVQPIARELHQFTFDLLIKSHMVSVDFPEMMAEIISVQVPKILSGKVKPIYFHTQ
Sequence of Thyrotropin receptor (Homo sapiens) (P16473 whole entry, looked up): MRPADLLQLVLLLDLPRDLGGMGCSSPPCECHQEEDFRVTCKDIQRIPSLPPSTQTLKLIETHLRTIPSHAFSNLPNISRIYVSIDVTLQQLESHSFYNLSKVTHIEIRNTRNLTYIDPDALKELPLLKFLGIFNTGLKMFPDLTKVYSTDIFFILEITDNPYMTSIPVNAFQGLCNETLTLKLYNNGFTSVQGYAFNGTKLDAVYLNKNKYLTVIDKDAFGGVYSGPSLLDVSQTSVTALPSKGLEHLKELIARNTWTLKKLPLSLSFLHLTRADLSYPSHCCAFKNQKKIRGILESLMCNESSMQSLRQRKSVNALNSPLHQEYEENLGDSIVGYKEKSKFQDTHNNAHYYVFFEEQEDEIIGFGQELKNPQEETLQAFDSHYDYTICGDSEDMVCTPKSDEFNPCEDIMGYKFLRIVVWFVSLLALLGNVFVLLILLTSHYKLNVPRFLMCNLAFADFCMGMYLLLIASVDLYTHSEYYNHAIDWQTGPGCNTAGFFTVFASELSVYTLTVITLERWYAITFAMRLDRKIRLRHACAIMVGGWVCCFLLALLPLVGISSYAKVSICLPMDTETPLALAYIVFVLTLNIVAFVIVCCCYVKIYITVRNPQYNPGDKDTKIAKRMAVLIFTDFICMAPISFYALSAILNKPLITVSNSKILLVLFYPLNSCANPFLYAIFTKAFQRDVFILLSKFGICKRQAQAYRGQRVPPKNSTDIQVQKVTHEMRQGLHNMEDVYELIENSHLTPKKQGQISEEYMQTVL
Sequence of Estrogen receptor beta (Homo sapiens) (Q92731 whole entry, looked up): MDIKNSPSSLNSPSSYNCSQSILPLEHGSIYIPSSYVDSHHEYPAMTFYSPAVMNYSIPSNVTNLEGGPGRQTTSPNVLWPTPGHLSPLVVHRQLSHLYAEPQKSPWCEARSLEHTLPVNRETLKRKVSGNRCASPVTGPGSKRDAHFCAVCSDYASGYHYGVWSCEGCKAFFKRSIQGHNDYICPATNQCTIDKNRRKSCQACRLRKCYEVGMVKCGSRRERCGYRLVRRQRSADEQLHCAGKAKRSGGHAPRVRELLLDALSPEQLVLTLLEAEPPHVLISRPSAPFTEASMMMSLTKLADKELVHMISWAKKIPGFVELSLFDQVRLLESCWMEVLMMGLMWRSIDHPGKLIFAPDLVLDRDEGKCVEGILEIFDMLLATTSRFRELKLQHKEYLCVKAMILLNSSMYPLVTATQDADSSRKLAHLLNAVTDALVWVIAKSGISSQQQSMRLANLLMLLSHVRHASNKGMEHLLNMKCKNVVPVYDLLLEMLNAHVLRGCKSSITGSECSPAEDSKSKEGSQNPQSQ
Sequence of Thyrotropin-releasing hormone receptor (Homo sapiens) (P34981 whole entry, looked up): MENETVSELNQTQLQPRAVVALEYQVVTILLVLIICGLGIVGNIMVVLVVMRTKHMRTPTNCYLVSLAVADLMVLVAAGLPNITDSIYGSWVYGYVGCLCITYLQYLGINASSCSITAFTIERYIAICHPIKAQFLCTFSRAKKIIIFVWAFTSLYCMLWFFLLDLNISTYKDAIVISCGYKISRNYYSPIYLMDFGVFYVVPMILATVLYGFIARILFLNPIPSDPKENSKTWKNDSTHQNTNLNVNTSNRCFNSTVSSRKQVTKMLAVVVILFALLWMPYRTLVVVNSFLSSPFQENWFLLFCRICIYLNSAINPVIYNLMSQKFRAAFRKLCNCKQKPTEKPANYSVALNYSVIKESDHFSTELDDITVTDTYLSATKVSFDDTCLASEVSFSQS
Sequence of Estrogen receptor (Homo sapiens) (P03372 whole entry, looked up): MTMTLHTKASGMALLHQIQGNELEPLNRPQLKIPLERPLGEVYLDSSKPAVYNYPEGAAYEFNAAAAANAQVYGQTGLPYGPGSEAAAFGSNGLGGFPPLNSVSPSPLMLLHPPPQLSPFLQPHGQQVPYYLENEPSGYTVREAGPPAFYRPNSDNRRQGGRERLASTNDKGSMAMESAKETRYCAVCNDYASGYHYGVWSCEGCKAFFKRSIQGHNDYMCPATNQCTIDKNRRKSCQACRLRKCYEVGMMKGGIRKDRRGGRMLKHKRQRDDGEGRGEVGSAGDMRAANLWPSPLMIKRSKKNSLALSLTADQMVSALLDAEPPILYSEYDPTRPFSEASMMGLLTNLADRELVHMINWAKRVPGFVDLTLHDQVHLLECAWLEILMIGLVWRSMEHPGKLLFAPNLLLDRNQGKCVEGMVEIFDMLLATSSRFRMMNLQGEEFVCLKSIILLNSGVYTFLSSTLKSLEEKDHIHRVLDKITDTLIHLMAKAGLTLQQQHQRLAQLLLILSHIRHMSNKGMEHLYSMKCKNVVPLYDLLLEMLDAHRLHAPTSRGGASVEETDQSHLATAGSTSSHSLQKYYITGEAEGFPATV
Sequence of Progesterone receptor (Homo sapiens) (P06401 whole entry, looked up): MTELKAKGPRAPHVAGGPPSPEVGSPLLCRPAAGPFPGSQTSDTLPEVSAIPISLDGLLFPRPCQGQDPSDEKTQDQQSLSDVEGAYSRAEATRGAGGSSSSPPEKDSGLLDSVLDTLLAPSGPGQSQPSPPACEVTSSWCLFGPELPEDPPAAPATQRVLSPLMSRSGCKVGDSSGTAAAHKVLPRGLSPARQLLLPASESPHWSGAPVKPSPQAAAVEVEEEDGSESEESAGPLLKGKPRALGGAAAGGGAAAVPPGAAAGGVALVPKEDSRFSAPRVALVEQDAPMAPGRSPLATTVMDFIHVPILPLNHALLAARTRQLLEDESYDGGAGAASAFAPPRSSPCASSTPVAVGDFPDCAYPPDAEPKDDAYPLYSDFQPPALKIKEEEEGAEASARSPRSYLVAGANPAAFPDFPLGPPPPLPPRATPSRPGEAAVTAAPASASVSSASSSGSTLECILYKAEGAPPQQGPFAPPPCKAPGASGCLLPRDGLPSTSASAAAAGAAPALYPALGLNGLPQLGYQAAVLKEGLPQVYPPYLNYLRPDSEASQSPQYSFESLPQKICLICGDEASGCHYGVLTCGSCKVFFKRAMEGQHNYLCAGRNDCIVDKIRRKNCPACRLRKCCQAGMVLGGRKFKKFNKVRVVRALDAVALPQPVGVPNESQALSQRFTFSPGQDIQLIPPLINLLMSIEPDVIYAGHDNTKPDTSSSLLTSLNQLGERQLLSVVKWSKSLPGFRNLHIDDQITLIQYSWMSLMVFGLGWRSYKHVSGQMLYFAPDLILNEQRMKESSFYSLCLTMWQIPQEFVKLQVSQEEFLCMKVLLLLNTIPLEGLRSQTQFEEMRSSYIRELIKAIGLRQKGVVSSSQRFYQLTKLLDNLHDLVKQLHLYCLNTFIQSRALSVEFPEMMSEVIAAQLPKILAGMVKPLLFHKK

C[C@]12CC[C@H]3[C@@H](CCC4=CC(=O)CC[C@@]43C)[C@@H]1CC[C@@H]2O
active: [1] 5.41 µM
inactive: [2] | [3] | [4] | [5] | [6] | [7] | [8] | [9] | [10]

COP(=S)(OC)Oc1cc(Cl)c(Br)cc1Cl
not listed: [10] | [16] | [17] | [18] | [19] | [20]
inactive: all other assays above

CN(C)CCc1c[nH]c2ccc(O)cc12
active: [16] 53.2 µM
not listed: [4] | [5] | [10] | [18] | [19] | [20]
inactive: all other assays above

C=CC(=O)N(C)C
not listed: [12] | [20]
inactive: all other assays above

O=C(Nc1ccc2[nH]ccc2c1)c1cc2cc(F)ccc2n1Cc1cccc(F)c1
inactive: [1] | [4] | [5] | [17] | [7] | [14] | [15]
active: [20] 17.2 µM | [16] 12.2 µM | [19] 48.6 µM | [10] 61.1 µM

ClC1=C(Cl)C2(Cl)C3C(Cl)C=CC3C1(Cl)C2(Cl)Cl (stereo unspecified)
active: [11] 61.4 µM
not listed: [8] | [10] | [12] | [14] | [15] | [16] | [20]
inactive: all other assays above

CC(C)(C)c1cc([N+](=O)[O-])cc(C(C)(C)C)c1O
inactive: [1] | [3] | [4] | [5] | [18] | [13] | [8] | [14] | [15]
active: [2] 8.63 µM | [6] 8.63 µM | [16] 30.6 µM | [10] 5.45 µM

O=S(=O)(c1ccc(Cl)cc1)c1ccc(Cl)cc1
inactive: [1] | [2] | [11] | [3] | [4] | [5] | [6] | [7] | [8] | [9] | [10]

O=C(CBr)c1ccc(O)cc1
not listed: [4] | [12] | [13] | [16] | [17] | [19] | [20]
inactive: all other assays above

Oc1ccc(C(=C(Cl)Cl)c2ccc(O)cc2)cc1
inactive: [2] | [5] | [18] | [7] | [8] | [9]
active: [20] 3.43 µM | [11] 68.5 µM | [3] 68.5 µM | [4] 1.93 µM

CC(C)[C@H](C(=O)O[C@H](C#N)c1cccc(Oc2ccccc2)c1)c1ccc(Cl)cc1
inactive: [20] | [2] | [3] | [5] | [18] | [6] | [7] | [9] | [10]

C1CCC2CCCCC2C1 (stereo unspecified)
not listed: [1] | [5] | [12] | [18] | [19]
inactive: all other assays above

O=C(NC(=O)c1c(F)cccc1F)Nc1cc(Cl)c(OC(F)(F)C(F)F)c(Cl)c1
not listed: [1] | [11] | [17]
inactive: all other assays above

CCCCCCCCCCBr
not listed: [1] | [5] | [7] | [12] | [17] | [18] | [19]
inactive: all other assays above

FC(F)(F)c1cccc(C2=CCN(CCc3ccc4ccccc4c3)CC2)c1
not listed: [1] | [4] | [5] | [11] | [12] | [18]
inactive: all other assays above

Cc1cc(Cl)ccc1O[C@H](C)C(=O)O
inactive: [20] | [2] | [3] | [4] | [6] | [13] | [16] | [19] | [7] | [8] | [10]
